Experimental data taken from ChEMBL document CHEMBL5598561, “ASAP - In vitro binding kinetics” (2024).

Target: Nonstructural protein 3 (Zika virus) (UniProt A0A024AXB9)
Details: PRVABC59, Concentration 10.0 uM

Nonstructural protein 3 (Zika virus), sequence (A0A024AXB9 as listed by the source): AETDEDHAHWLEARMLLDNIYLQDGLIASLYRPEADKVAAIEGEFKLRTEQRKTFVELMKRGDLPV

Cn1cc(CNC(=O)[C@H](Nc2ccc3c(c2)CNC3)c2cc(Cl)cc(C3CC3)c2)cn1
pKD (Immobilization level 10000.0 pg/mm2, Rmax 44.0 pg/mm2, ka 376767.851 M-1s-1, kd 0.158 1/s): 6.38 | pKD (Immobilization level 12000.0 pg/mm2, Rmax 64.0 pg/mm2, ka 164221.498 M-1s-1, kd 0.09 1/s): 6.26 | pKD (Immobilization level 13000.0 pg/mm2, Rmax 64.0 pg/mm2, ka 253337.321 M-1s-1, kd 0.133 1/s): 6.28

NCCCCc1ccc(NC(=O)c2cc(Cl)cc3[nH]ncc23)cc1
pKD (Immobilization level 10000.0 pg/mm2, Rmax 4.0 pg/mm2, ka 200640.001 M-1s-1, kd 1.917 1/s): 5.02 | pKD (Immobilization level 12000.0 pg/mm2, Rmax 9.0 pg/mm2, ka 275409.297 M-1s-1, kd 4.372 1/s): 4.8 | pKD (Immobilization level 13000.0 pg/mm2, Rmax 11.0 pg/mm2, ka 186293.866 M-1s-1, kd 4.24 1/s): 4.64

NCc1ccc(NC(=O)c2cc(Cl)cc3[nH]ncc23)cc1F
pKD (Immobilization level 3900.0 pg/mm2, Rmax 23.0 pg/mm2, ka 241912.451 M-1s-1, kd 2.753 1/s): 4.94 | pKD (Immobilization level 4900.0 pg/mm2, Rmax 19.0 pg/mm2, ka 418363.843 M-1s-1, kd 3.02 1/s): 5.14 | pKD (Immobilization level 5500.0 pg/mm2, Rmax 22.0 pg/mm2, ka 268076.557 M-1s-1, kd 2.711 1/s): 5 | pKD (Immobilization level 12000.0 pg/mm2, Rmax 15.0 pg/mm2, ka 138303.314 M-1s-1, kd 1.565 1/s): 4.95 | pKD (Immobilization level 13000.0 pg/mm2, Rmax 64.0 pg/mm2, ka 32485.569 M-1s-1, kd 2.272 1/s): 4.16

Cc1ccc2cc(Cl)cc(C(=O)Nc3ccc4c(c3)CNC4)c2n1
pKD (Immobilization level 10000.0 pg/mm2, Rmax 26.0 pg/mm2, ka 93254.644 M-1s-1, kd 1.647 1/s): 4.75 | pKD (Immobilization level 12000.0 pg/mm2, Rmax 38.0 pg/mm2, ka 56274.373 M-1s-1, kd 0.881 1/s): 4.8 | pKD (Immobilization level 13000.0 pg/mm2, Rmax 28.0 pg/mm2, ka 92341.007 M-1s-1, kd 1.18 1/s): 4.89

COCCCN1Cc2ccc(NC(=O)c3cc(Cl)cc4[nH]ncc34)cc2C1
pKD (Immobilization level 3900.0 pg/mm2, Rmax 42.0 pg/mm2, ka 388632.967 M-1s-1, kd 5.459 1/s): 4.85 | pKD (Immobilization level 4900.0 pg/mm2, Rmax 39.0 pg/mm2, ka 367718.358 M-1s-1, kd 4.612 1/s): 4.9 | pKD (Immobilization level 5500.0 pg/mm2, Rmax 38.0 pg/mm2, ka 400996.136 M-1s-1, kd 4.84 1/s): 4.92 | pKD (Immobilization level 10000.0 pg/mm2, Rmax 39.0 pg/mm2, ka 289414.732 M-1s-1, kd 5.077 1/s): 4.76 | pKD (Immobilization level 12000.0 pg/mm2, Rmax 59.0 pg/mm2, ka 250455.768 M-1s-1, kd 3.882 1/s): 4.81 | pKD (Immobilization level 13000.0 pg/mm2, Rmax 33.0 pg/mm2, ka 234107.52 M-1s-1, kd 2.737 1/s): 4.93

Cn1cc(CCc2nc3c(C(=O)Nc4ccc5c(c4)CNC5)cc(Cl)cc3[nH]2)cn1
pKD (Immobilization level 10000.0 pg/mm2, Rmax 29.0 pg/mm2, ka 162831.43 M-1s-1, kd 0.539 1/s): 5.48 | pKD (Immobilization level 12000.0 pg/mm2, Rmax 67.0 pg/mm2, ka 60654.253 M-1s-1, kd 0.241 1/s): 5.4 | pKD (Immobilization level 13000.0 pg/mm2, Rmax 46.0 pg/mm2, ka 118753.092 M-1s-1, kd 0.416 1/s): 5.46

NCCc1cccc(NC(=O)c2cc(Cl)cc3[nH]ncc23)c1
pKD (Immobilization level 3900.0 pg/mm2, Rmax 45.0 pg/mm2, ka 242931.571 M-1s-1, kd 0.931 1/s): 5.42 | pKD (Immobilization level 4900.0 pg/mm2, Rmax 34.0 pg/mm2, ka 409629.847 M-1s-1, kd 0.648 1/s): 5.8 | pKD (Immobilization level 5500.0 pg/mm2, Rmax 28.0 pg/mm2, ka 470049.02 M-1s-1, kd 0.591 1/s): 5.9 | pKD (Immobilization level 10000.0 pg/mm2, Rmax 29.0 pg/mm2, ka 565007.877 M-1s-1, kd 0.814 1/s): 5.84 | pKD (Immobilization level 12000.0 pg/mm2, Rmax 46.0 pg/mm2, ka 296699.948 M-1s-1, kd 0.701 1/s): 5.63 | pKD (Immobilization level 13000.0 pg/mm2, Rmax 42.0 pg/mm2, ka 451227.872 M-1s-1, kd 0.736 1/s): 5.79

O=C(Nc1ccc2c(c1)CCNCC2)c1cc(Cl)cc2[nH]ncc12
pKD (Immobilization level 3900.0 pg/mm2, Rmax 28.0 pg/mm2, ka 176787.489 M-1s-1, kd 0.385 1/s): 5.66 | pKD (Immobilization level 4900.0 pg/mm2, Rmax 58.0 pg/mm2, ka 81779.894 M-1s-1, kd 0.366 1/s): 5.35 | pKD (Immobilization level 5500.0 pg/mm2, Rmax 55.0 pg/mm2, ka 98394.506 M-1s-1, kd 0.363 1/s): 5.43 | pKD (Immobilization level 10000.0 pg/mm2, Rmax 51.0 pg/mm2, ka 117713.558 M-1s-1, kd 0.472 1/s): 5.4 | pKD (Immobilization level 12000.0 pg/mm2, Rmax 47.0 pg/mm2, ka 102680.383 M-1s-1, kd 0.29 1/s): 5.55 | pKD (Immobilization level 13000.0 pg/mm2, Rmax 85.0 pg/mm2, ka 77805.794 M-1s-1, kd 0.391 1/s): 5.3

CNC(=O)[C@H](Nc1ccc2c(c1)CNC2)c1cc(Cl)cc2[nH]ncc12
pKD (Immobilization level 3900.0 pg/mm2, Rmax 42.0 pg/mm2, ka 444409.109 M-1s-1, kd 0.101 1/s): 6.65 | pKD (Immobilization level 4900.0 pg/mm2, Rmax 59.0 pg/mm2, ka 262811.946 M-1s-1, kd 0.117 1/s): 6.35 | pKD (Immobilization level 5500.0 pg/mm2, Rmax 61.0 pg/mm2, ka 294175.896 M-1s-1, kd 0.112 1/s): 6.42 | pKD (Immobilization level 10000.0 pg/mm2, Rmax 56.0 pg/mm2, ka 424251.343 M-1s-1, kd 0.126 1/s): 6.53 | pKD (Immobilization level 12000.0 pg/mm2, Rmax 69.0 pg/mm2, ka 214381.257 M-1s-1, kd 0.135 1/s): 6.2 | pKD (Immobilization level 13000.0 pg/mm2, Rmax 81.0 pg/mm2, ka 342437.146 M-1s-1, kd 0.116 1/s): 6.47

CC(C)COc1ccc(Cl)cc1C(=O)Nc1ccc2c(c1)CNC2
pKD (Immobilization level 10000.0 pg/mm2, Rmax 31.0 pg/mm2, ka 259814.072 M-1s-1, kd 6.366 1/s): 4.61 | pKD (Immobilization level 12000.0 pg/mm2, Rmax 37.0 pg/mm2, ka 228783.03 M-1s-1, kd 3.033 1/s): 4.88 | pKD (Immobilization level 13000.0 pg/mm2, Rmax 33.0 pg/mm2, ka 351290.772 M-1s-1, kd 5.134 1/s): 4.83

O=C(Nc1ccc2c(c1)CNC2)c1cc(Br)cc2[nH]ncc12
pKD (Immobilization level 3900.0 pg/mm2, Rmax 38.0 pg/mm2, ka 289981.015 M-1s-1, kd 0.089 1/s): 6.51 | pKD (Immobilization level 4900.0 pg/mm2, Rmax 58.0 pg/mm2, ka 168121.167 M-1s-1, kd 0.102 1/s): 6.21 | pKD (Immobilization level 5500.0 pg/mm2, Rmax 62.0 pg/mm2, ka 169991.939 M-1s-1, kd 0.118 1/s): 6.16 | pKD (Immobilization level 10000.0 pg/mm2, Rmax 73.0 pg/mm2, ka 76775.421 M-1s-1, kd 0.125 1/s): 5.79 | pKD (Immobilization level 12000.0 pg/mm2, Rmax 147.0 pg/mm2, ka 18302.495 M-1s-1, kd 0.037 1/s): 5.69 | pKD (Immobilization level 13000.0 pg/mm2, Rmax 120.0 pg/mm2, ka 46201.966 M-1s-1, kd 0.079 1/s): 5.76

CC(=O)Nc1cc(Br)cc(C(=O)Nc2ccc3c(c2)CNC3)c1
pKD (Immobilization level 3900.0 pg/mm2, Rmax 40.0 pg/mm2, ka 607998.487 M-1s-1, kd 0.155 1/s): 6.59 | pKD (Immobilization level 4900.0 pg/mm2, Rmax 52.0 pg/mm2, ka 391367.264 M-1s-1, kd 0.17 1/s): 6.36 | pKD (Immobilization level 5500.0 pg/mm2, Rmax 55.0 pg/mm2, ka 425641.507 M-1s-1, kd 0.187 1/s): 6.36 | pKD (Immobilization level 10000.0 pg/mm2, Rmax 42.0 pg/mm2, ka 618288.109 M-1s-1, kd 0.171 1/s): 6.56 | pKD (Immobilization level 12000.0 pg/mm2, Rmax 74.0 pg/mm2, ka 318554.659 M-1s-1, kd 0.182 1/s): 6.24 | pKD (Immobilization level 13000.0 pg/mm2, Rmax 61.0 pg/mm2, ka 520517.585 M-1s-1, kd 0.161 1/s): 6.51
